In the library only some 4% were active in any assay of this set; here they are far more common.
HIF-2a block = HIF-2a inhibition; 786-0 RCC cells HIF-2a reporter, luciferase luminescence, overnight; inhibition, % at 18.8 µM; 0.72% of 360,000 active; AID 624352;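 active = inhibition of the luminescence signal of 40% or more relative to plate controls, in a single-dose primary screen at 18.75 µM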
TROY signal inh = blocks TROY-dependent signaling in reporter cells; AID 1347056; Q293 LMP1-TROYcd NF-kB luciferase reporter, 4 h; inhibition, % at 10 µM; 0.98% of 360,000 active;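 active = compounds whose plate-normalised and pattern-corrected inhibition of the luciferase reporter signal at the single screening dose is 50% or more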
Peg3 promoter = Peg3 promoter activity inhibition; 1.7% of 360,000 active; HeLa PEG-Prom luciferase reporter, luminescence, overnight; inhibition, % at 20 µM;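 active = inhibition of at least 50% at 20 µM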
KKLEB cytotox = CF airway cell cytotoxicity counter-screen. KKLEB CF airway cells viability, ATPlite luminescence, overnight; active compounds read low; cells stimulated with P. aeruginosa culture filtrate. activity change (cytotoxicity), % at 5 µM. 0.36% of 360,000 active. AID 602141;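 active = corrected activity change at or below -50% at 5 µM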
TWEAK-Fn14 inh = blocks TWEAK-Fn14 interaction in a reporter cell assay. inhibition, % at 10 µM. AID 1159606. 2% of 360,000 active. TWEAK-stimulated Fn14 reporter cells, luciferase luminescence, 8 h; in the data active = inhibition above about 50%
CF NFkB inh = cystic fibrosis NF-kB activation inhibition; KKLEB NF-kB-GFP reporter, PAF-induced, GFP fluorescence overnight; inhibition, % at 5 µM; 0.86% of 360,000 active;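 active = at least 50% inhibition at 5 µM, scaled per plate between neutral and stimulator controls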;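 also: PAF is a Pseudomonas aeruginosa culture filtrate used as stimulus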
CF NFkB conf = CF NF-kB inhibition confirmation, single concentration | 64% of 1,300 active | shares compounds with CF NFkB inh | KKLEB CF airway cells, PAF-induced NF-kB-GFP fluorescence, overnight | AID 602472 | inhibition, % at 5 µM; in the data active = inhibition above about 40%;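 also: stimulus PAF is a Pseudomonas aeruginosa filtrate and not platelet activating factor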
Of the large screens only hits and unclear results are named; the others gave an inactive call (follow-up assays come after a bar, where shown).

NS(=O)(=O)c1ccc(CCNC(=O)c2ccc(C#CC3(O)CCCCC3)cc2)cc1	TROY signal inh 56, Peg3 promoter 87, CF NFkB inh 81 | CF NFkB conf 80
CC(=O)c1c(O)cc(O)c(C(C)=O)c1O	TROY signal inh 59, CF NFkB inh 59 | CF NFkB conf 52
CCCCCCCCCCCCCCCC(O)C(N)CO (configuration not stated)	CF NFkB inh 61 | CF NFkB conf inactive
CCOC(=O)/C=c1/s/c(=C\c2c(OC)ccc3ccccc23)c(=O)n1CC(=O)NCC1CCCO1 (configuration not stated)	CF NFkB inh 54 | CF NFkB conf 65
COc1ccc(OC)c(-c2nnc3n2N=C(c2ccc(OC)c(OC4CCOC4)c2)CS3)c1 (configuration not stated)	CF NFkB inh 53.6 | CF NFkB conf 64.7
Cc1cnc(CNC(=O)c2csc([C@@H]3C[C@H](O)[C@@H](CO)O3)n2)cn1	none
O=C(C1CCN(S(=O)(=O)c2ccccc2)CC1)N1CCC1	none
COc1ccc2c(C)nc(Nc3nc(-c4ccccc4)cc(=O)[nH]3)nc2c1	TROY signal inh 58, Peg3 promoter 108, TWEAK-Fn14 inh 63, CF NFkB inh 64 | CF NFkB conf inactive
O=C(Nc1cc([N+](=O)[O-])ccc1Cl)C(Sc1ccccc1)c1ccccc1 (configuration not stated)	none
Cc1cc(CN(C)C(=O)CC2C(=O)NCCN2Cc2ccc(-c3ccccc3)cc2)on1 (configuration not stated)	none
CCOC(=O)N1CCN(CC(=O)Nc2ccc([N+](=O)[O-])cc2C(=O)Nc2ccccc2F)CC1	Peg3 promoter 63.7, CF NFkB inh 66.9 | CF NFkB conf inactive
NC(=O)c1sc2nccc(Nc3ccccc3)c2c1N	CF NFkB inh 73 | CF NFkB conf 73
COC(=O)N1C(=O)[C@@](c2ccccc2)(C2CCCC2)N1C(=O)OC	Peg3 promoter 50, TWEAK-Fn14 inh 71, CF NFkB inh 67 | CF NFkB conf 46
O=c1cc(-c2ccc([N+](=O)[O-])cc2)c2ccc(O)cc2o1	CF NFkB inh 52.6 | CF NFkB conf inactive
Cc1ccc(NC(=S)N(CCCN2CCCC2)Cc2cccn2Cc2ccc(Cl)cc2)cc1C	Peg3 promoter 101.5, CF NFkB inh 50.6 | CF NFkB conf inactive
COc1ccc(-n2cc(-c3ccccc3)c3c(N4CC(C)OC(C)C4)ncnc32)cc1 (configuration not stated)	Peg3 promoter 63.8, CF NFkB inh 82.5 | CF NFkB conf 71.5
COc1ccc(Cc2nnc(SCc3ccc([N+](=O)[O-])cc3)o2)cc1	TWEAK-Fn14 inh 65, CF NFkB inh 65 | CF NFkB conf 86
O=C(O)c1cc(N=Nc2c(O)ccc3ccccc23)cc(C(=O)O)c1	none
CC[C@H](CO)Nc1nc(Nc2cccc(Cl)c2)c2ncn(C(C)C)c2n1	TROY signal inh 61, Peg3 promoter 94, TWEAK-Fn14 inh 71, CF NFkB inh 68 | CF NFkB conf 92
N#Cc1cc2c(nc1SCC(=O)Nc1sc3c(c1C#N)CCC3)CCC2	none
COCCn1c(=NC(=O)CSCC(=O)N2CCOCC2)sc2cc(C)ccc21	none
CC[C@@]1(c2ccccc2OC)C(=O)N(C(=O)OC)N1C(=O)OC	none
COc1ccccc1-c1cc(NC=O)c2ncc(-c3ccc(F)cc3)n2c1	TWEAK-Fn14 inh 55.3, CF NFkB inh 67.4 | CF NFkB conf 54.3
Cc1cc(=O)n2cn[nH]c2n1	none
C=CCC[C@@H](Cc1ccc(F)cc1)C(=O)OC[C@@H](Cc1c[nH]c2ccccc12)NC(=O)[C@@H](CC=C)CC(=O)N(CCO)Cc1ccccc1	none
CCOC(=O)c1cnn(-c2ccc([N+](=O)[O-])cc2)c1N	none
COc1ccc(-c2cc(NC=O)c3ncc(-c4ccc(C(C)=O)cc4)n3c2)cc1OC	Peg3 promoter 68.3, CF NFkB inh 50.4 | CF NFkB conf inactive
O=C(CSc1nccn1-c1ccccc1)c1ccc(Cl)cc1	none
CC(=O)c1ccc(NC(=O)Nc2ccc3c(c2)N(C)C(=O)CS3)cc1	TWEAK-Fn14 inh 72, CF NFkB inh 72 | CF NFkB conf 53
Cc1cccc(NC(=O)c2nc[nH]c2C(=O)N[C@@H](C)CO)c1	none
O=c1[nH]c(C2CCCN(S(=O)(=O)c3ccccc3)C2)nc2c1nnn2Cc1ccc2c(c1)OCCO2 (configuration not stated)	none
N#Cc1cccc(NC(=O)COC(=O)c2ccc[n+]([O-])c2)c1	none
N#Cc1c(-c2ccc(Cl)cc2)n(O)c2ccccc12	TWEAK-Fn14 inh 64, CF NFkB inh 52 | CF NFkB conf 76
CC(=O)OCC(=O)[C@@]1(O)CC[C@H]2[C@@H]3CCC4=CC(=O)CC[C@]4(C)[C@H]3C(=O)C[C@@]21C	none
c1nc(N2CCOCC2)c2c3c(sc2n1)CCCC3	CF NFkB inh 55 | CF NFkB conf 70
CSc1ccc(/C=C(\C#N)C(=O)NC2CCCCC2C)cc1 (configuration not stated)	CF NFkB inh 53 | CF NFkB conf inactive
C[C@H](CO)N1C[C@H](C)[C@@H](CN(C)Cc2ccccc2)Oc2ccc(NC(=O)CCCCCC(=O)Nc3ccccc3N)cc2C1=O	none
Cc1cccc(C)c1N1C(=O)c2ccccc2NC(=O)C1C(=O)Nc1ccc(N2CCOCC2)cc1 (configuration not stated)	none (no result: TROY signal inh, Peg3 promoter, KKLEB cytotox, TWEAK-Fn14 inh, CF NFkB inh)
Cc1ccc(Cc2cnc(NC(=O)/C(C#N)=C/c3ccc(-c4ccccc4[N+](=O)[O-])o3)s2)cc1	CF NFkB inh 52 | CF NFkB conf inactive
CCN(CC)c1ccc(CNc2nc3ccccc3n2CCN2CCCCC2)cc1	CF NFkB inh 55.0 | CF NFkB conf inactive
O=C(C(O)c1ccccc1)N1CCN(S(=O)(=O)c2ccc(OC(F)(F)F)cc2)CC1 (configuration not stated)	none (no result: TROY signal inh, Peg3 promoter, KKLEB cytotox, TWEAK-Fn14 inh, CF NFkB inh)
O=C(CN1C(=O)NC2(CCCC2)C1=O)OCc1ccc(Cl)cc1Cl	none
COc1ccc2ccc(O)c(CN3CCN(S(=O)(=O)c4cccc(C(F)(F)F)c4)CC3)c2c1	CF NFkB inh 70 | CF NFkB conf inactive
CN(C)c1ccc(Nc2ncnc3ccc(Br)cc23)cc1	TWEAK-Fn14 inh 82, CF NFkB inh 73 | CF NFkB conf 93
CCC(=O)OC1(C(C)=O)CCC2C3CCC4=CC(=O)CCC4(C)C3CCC21C (configuration not stated)	CF NFkB inh 50.7 | CF NFkB conf inactive
CCCCc1ccc(NC(=S)Nc2ccc(Nc3ccc(OC)cc3)cc2)cc1	CF NFkB inh 52.2 | CF NFkB conf inactive
CCCCCCNC(=O)O[C@H]1Cn2c(=O)ccc(=O)n2[C@@H]2CN(S(=O)(=O)c3ccc(C)cc3)C[C@]12O	Peg3 promoter 102.8, TWEAK-Fn14 inh 89.1, CF NFkB inh 61.6 | CF NFkB conf inactive
COc1ccc(CN2C(=O)CSCC2=O)cc1OC	none
CC1(C)Cc2[nH]c(=O)c(C#N)cc2CS1	none

Source: PubChem (Sanford-Burnham Center for Chemical Genomics)
